# A selection: hits, their analogues and other compounds. The true share with any hit is near 4.3%.
# FGF22 binding-1 – binders of recombinant human FGF22 by thermal shift; hit rate 1.5% among 340,000; Q9HCT0; activity (Tm shift, normalised), % at 9.99 µM; SYPRO orange fluorescence; percent of sucrose octasulfate shift, DMSO zero;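 active means mean Tm shift, scaled 0 neutral to 100 positive control, at about 1.3% or above, every replicate too, limit read from the data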
# Target sequence (Q9HCT0 whole entry, looked up): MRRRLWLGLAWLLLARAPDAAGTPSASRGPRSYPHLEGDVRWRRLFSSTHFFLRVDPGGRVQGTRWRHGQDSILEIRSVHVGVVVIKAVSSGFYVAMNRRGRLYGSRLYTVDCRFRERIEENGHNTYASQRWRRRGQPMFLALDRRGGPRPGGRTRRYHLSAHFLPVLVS
# AF4-AF9 inh – inhibitors of human MLL-AF4/AF9 interaction | P42568 | AlphaScreen, biotin-AF4 peptide binding to FLAG-AF9 | inhibition, % at 10 µM | hit rate 0.47% among 350,000;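 active means every replicate reaching a set inhibition limit, whatever the replicate mean, cut at about 25% in these data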;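 further: 0% = plate neutral control median and 100% = total signal loss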
# SMARCA2 act – increases SMARCA2 function in MMTV reporter cells. MG213 cells, MMTV-luciferase reporter, dexamethasone, overnight. activation, % at 9.1 µM. hit rate 1% among 370,000; in the data active means activation above about 7.8%;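 further: 0% = vehicle wells and 100% = reference activator wells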
# MITF TRPM1 HTS – MITF TRPM1 promoter activation in melanoma cells; activation, % at 12.5 µM; AID 588334; SK-MEL-5 TRPM1-promoter luciferase, 24 h; % of positive control, neutral wells = 0; hit rate 0.75% among 300,000;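 active means mean activation of at least 80% with every replicate also reaching 80%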;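 further: 0% = neutral control wells and 100% = parthenolide positive control wells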
# Wnt bcat act – activates Wnt/beta-catenin signaling in a reporter cell assay; activator, plate reader; activation, % at 9.35 µM; hit rate 1.2% among 300,000; in the data active means activation above about 30%, passing the limit was not always enough;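 further: 0% = neutral control wells and 100% = positive control wells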
# esBAF inh – inhibitors of esBAF chromatin remodeling in mouse ES cells. Bmi1-luciferase knock-in reporter, 24 h; 100% = twice the neutral-well signal. hit rate 2% among 350,000. reporter increase, % at 12.5 µM; in the data active means activation above about 40%;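 further: 0% = median of the plate's neutral control wells and 100% = double that signal; a rise in the Bmi1 reporter signal indicates esBAF inhibition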
# FGF22 binding-2 – FGF22 (human) binding in thermal shift | shares compounds with FGF22 binding-1 | hit rate 2% among 1,000 | recombinant FGF22 thermal shift, SYPRO orange fluorescence | thermal shift activity, °C (ΔTm) at 38 µM;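 active means fitted rise in melting shift crosses a set limit at or below the top valid dose tested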
# SYPRO no-protein – shows thermal shift signal without protein, FGF22 counter-screen; AID 743019; compound-only SYPRO orange thermal shift counter-screen, no protein; AC50, µM (titrated, usually from 38 µM); shares compounds with FGF22 binding-1; hit rate 2% among 1,000;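 active means rising signal whose fitted curve reaches the 0.54 level within the top valid dose, showing a melting point, actives reach about 13 µM in these data; inactive means the rest, including activity in the opposite direction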; further: value is where the raw curve crosses a fixed level and not half-maximal
# * = called active by the depositor; i = inactive; · = no result shown; ! = a repeat was not active; [ ] = another dose, or the depositor's remark.
SMILES,FGF22 binding-1,AF4-AF9 inh,SMARCA2 act,MITF TRPM1 HTS,Wnt bcat act,esBAF inh,FGF22 binding-2,SYPRO no-protein
COc1ccc(N2C(=O)C(CC(=O)Nc3ccccc3)N(Cc3ccccn3)C2=S)cc1 (stereo not drawn),1.7*,2.5,-1.8,1.9,-3.0,0.2,-0.015,i
COc1ccc2c3c([nH]c2c1)[C@@H](CO)N(C(=O)C1CCCC1)CC31CCN(C(=O)c2ccncc2)CC1,-0.1,-1.8,·,·,·,·,·,·
Cc1ccc2c(c1)c(CC(=O)Nc1ccc(C)c(F)c1)c(C(=O)O)n2C,1.6*,0.2,3.5,-5.6,-4.2,-1.2,0.162,i
CC=Cc1ccc2n(c1=O)C[C@H]1[C@H](CO)[C@@H](C(=O)NCC(F)(F)F)N(CC3CC3)[C@@H]21 (mixture of isomers),0.0,-0.8,·,·,·,-0.7,·,·
Cc1ccc(C(=O)Nc2nc(=O)n(C(=O)C3CC3)s2)cc1,1.3*,5.2,0.4,17.0,4.1,·,-0.088,i
O=C(CN1CCCC1)Nc1ccc(OC(F)(F)F)cc1,26.4*,0.8,-1.8,·,2.0,-1.0,0.107,i
O=C(C[C@@H]1CC[C@H]2[C@@H](COC[C@@H](O)CN2CC2CCOCC2)O1)NCC1CCCCC1,7.9*,-3.0,·,·,·,-2.6,-0.032,i
COc1cccc(-c2ccc(C3[C@@H]4CN(C(=O)c5cnccn5)C[C@H]3N4)cc2)c1 (stereo partly drawn),·,-0.6,·,·,·,·,·,·
COc1cc(/C=C2/CCc3ccccc3C2=O)cc(OC)c1OC,·,·,4.0,0.5,·,-6.1,·,·
Cc1[nH]n(-c2ccccc2)c(=O)c1/C=N/N(c1ccccc1)c1ccccc1,0.0,15.7,-3.0,-5.2,-9.5,·,·,·
S=C(Nc1ccc(Cl)cc1)Nc1ccc2cn[nH]c2c1,1.9*,-1.1,1.4,8.2,4.5,·,0.258,i
C[C@@H]1CN([C@@H](C)CO)S(=O)(=O)c2ccc(C3=CCCC3)cc2O[C@@H]1CN(C)C(=O)Nc1ccc2c(c1)OCO2,2.0*,4.7,·,·,·,-2.3,-0.042[42 µM],i
C[C@H]1CN([C@@H](C)CO)C(=O)c2cccc(NC(=O)C3CCCCC3)c2O[C@@H]1CN(C)Cc1ccc(Cl)c(Cl)c1,0.1,0.7,·,·,·,-0.8,·,·
CCC(=O)Nc1ccc2c(c1)C(=O)N(C)C[C@H](OC)[C@H](C)CN[C@@H](C)CO2,0.1,-0.7,·,·,·,-1.0,·,·
O=C(NCC[C@@H]1CC[C@@H](NC(=O)C2CCOCC2)[C@H](CO)O1)Nc1ccc(Cl)cc1,1.4*,-7.7,·,·,·,11.9,0.147[42 µM],i
C[C@H](CO)N1C[C@H](C)[C@@H](CN(C)C(=O)C2CC2)OCc2ccccc2-c2ccccc2C1=O,11.1*,4.1,·,·,·,-2.7,0.007[42 µM],i
C/C=C/c1ccc([C@H]2[C@@H](CNC(C)=O)N(C(=O)Cc3cccnc3)[C@H]2CO)cc1,·,·,·,·,·,2.8,·,·
COC(=O)c1cc(OC)c(OC)cc1NC(=O)c1ccccc1C,8.5*,1.1,1.2,2.6,0.3,-5.4,0.142,i
COc1ccc(/C(O)=C/C(=O)C(=O)NNC(=O)c2ccccc2)cc1,28.9*,3.9,2.4,-0.7,3.1,6.8,0.091,i
Cc1cccc(NC(=O)c2cccc(NC(=O)c3ccco3)c2)c1,0.0,6.8,-1.4,6.3,-1.6,3.9,·,·
CCOC(=O)N1CCN(C(=O)COC(=O)c2ccc(O)cc2O)CC1,-0.1,0.2,-2.8,-7.2,1.3,-0.8,·,·
CNC[C@@H]1Oc2c(NC(=O)c3cc(C)nn3C)cccc2C(=O)N([C@@H](C)CO)C[C@@H]1C,0.1,-1.8,·,·,·,-1.1,·,·
C[C@@H]1CN([C@H](C)CO)S(=O)(=O)c2ccc(C3=CCCCC3)cc2O[C@H]1CN(C)C(=O)CN(C)C,1.2*,0.0,·,·,·,-4.8,0.223[42 µM],i
O=C(Cc1ccccc1)Nc1ccc(-c2nnc(-c3ccco3)o2)cc1,·,·,1.0,·,·,14.1,·,·
CCC(C)(C)n1nnnc1C(c1cc2cc(OC)c(OC)cc2[nH]c1=O)N1CCc2ccccc21 (stereo not drawn),·,·,0.0,-9.0,·,·,·,·
SMILES,FGF22 binding-1,AF4-AF9 inh,SMARCA2 act,MITF TRPM1 HTS,Wnt bcat act,esBAF inh,FGF22 binding-2,SYPRO no-protein
CC1CCCN(C(=S)SCC(=O)c2cc(Br)cc(Br)c2O)C1 (stereo not drawn),·,1.1,4.3,-0.8,-1.7,·,·,·
C(=N\Nc1nc2ccccc2s1)/c1cccs1,·,·,1.3,36.2,·,31.5,·,·
COc1cc(C(=O)Nc2nc3ccc(C)cc3s2)ccc1OCc1c(C)noc1C,·,·,-3.0,-12.9,·,6.3,·,·
O=C(CC1CC1)N1CC2(C1)[C@@H](c1ccccc1)[C@@H](CO)N2S(=O)(=O)Cc1ccccc1,1.3*,-0.5,·,·,·,·,-0.107,i
COC(=O)CN1C(=S)N(c2ccc(Cl)cc2)C(=O)C1CC(=O)Nc1ccc(F)cc1 (stereo not drawn),1.9*,6.3,-0.5,-8.3,-1.7,·,-0.156,i
COc1ccc(CN(C)C[C@H]2Oc3c(NS(C)(=O)=O)cccc3C(=O)N([C@@H](C)CO)C[C@H]2C)cc1,3.1*,-0.4,·,·,·,3.1,0.026,i
C[C@@H]1CN([C@@H](C)CO)S(=O)(=O)c2ccc(C3=CCCC3)cc2O[C@H]1CN(C)C(=O)Nc1ccc2c(c1)OCO2,-0.3,3.5,·,·,·,2.0,·,·
O=C(Nc1ccc(S(=O)(=O)Nc2ccccn2)cc1)c1cccc([N+](=O)[O-])c1,35.9*,1.2,4.8,8.7,-6.3,·,0.108,i
CCCCS(=O)(=O)N1C2=NC(C(=O)OCC)=C(C(=O)OCC)C3N(Cc4ccc(Br)cc4)c4ccccc4[C@]23C[C@H]1C(=O)OC (stereo partly drawn),0.1,-1.4,-1.9,·,-9.2,·,·,·
O=C(NCC1CCOCC1)c1ccc2nc(Cc3cccc(Cl)c3)oc2c1,1.4*,-0.1,2.8,35.9,0.0,45.9*,0.333,i
CO[C@H]1CN(C)C(=O)c2ccc(NC(C)=O)cc2OC[C@H](C)N(C(=O)c2cccnc2)C[C@H]1C,0.1,1.3,·,·,·,0.5,·,·
O=C(Cn1cccn1)N1CCCC(N2CCN(c3cccc(C(F)(F)F)c3)CC2)C1 (stereo not drawn),0.1,2.3,-0.9,-11.0,1.3,0.8,·,·
O=C(Nc1ccc(F)cc1)N[C@@H]1CC[C@H](CCn2cc(-c3ccccc3F)nn2)O[C@H]1CO,2.9*,-0.7,·,·,·,1.8,0.104,i
C[C@H](CO)N1C[C@H](C)[C@H](CN(C)C(=O)Nc2ccc3c(c2)OCO3)Oc2cc(C3=CCCCC3)ccc2S1(=O)=O,1.6*,9.3,·,·,·,-2.3,-0.031,11.2µM*
C[C@H](NC(=O)C[C@@H]1CC[C@@H]2[C@H](COC[C@@H](O)CN2C(=O)Nc2cccc(Cl)c2)O1)c1ccccc1,1.5*,·,·,·,·,4.9,-0.005,i
